# Data from PubChem BioAssay (NCATS).
# Several values for one entry are separate records, joined by “and”; a condition that tells them apart may be missing. Equal entries are not always repeated. Records with an inconclusive call do not appear. A call without a number means that no potency is given here. Activity calls are given as the source filed them. Unless noted, calls follow the shape of the dose curve; as a rule, active = well fitted curve in the direction sought with a large enough effect; inconclusive = small, poorly fitted or top-dose-only effect, or another doubt; inactive = no such curve, though single readings can be large; an effect the other way counts as inactive or inconclusive.
# How the values were obtained:
# [1] = Cell Viability - MRC5 (AID 434; calls by dose curve;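 also: potency is read from the fitted curve at half-maximal effect; potency reflects cytotoxicity seen as loss of intracellular ATP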); details: MRC5 lung fibroblast viability, qHTS
# In short: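 MRC5 normal human lung fibroblasts, 1500 cells/well, exposed to compound for 40 hr at 37 C. Cellular ATP was read by CellTiter-Glo luminescence; data normalized to DMSO and 100 uM tamoxifen, with AC50 from Hill fits.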
# [2] = Cell Viability - NIH 3T3 (AID 541); details: NIH 3T3 cell viability, qHTS; activity change, negative = cytotoxicity: at 92.2 µM (top of the series); also: nearly all actives have a fitted effect of over 25% in size
# In short: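 Luminescent ATP signal (CellTiter-Glo) served as the viability read-out after NIH 3T3 cells were exposed to compounds over a concentration range for 40 hr at 37 °C. Hill-equation modelling of concentration-response data gave AC50.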
# [3] = Cell Viability - Mesenchymal (AID 546); details: mesenchymal cells viability, qHTS; series mostly up to 91.7 µM;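 also: cells exposed to compound for 40 hours before reading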
# In short: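 Human kidney mesenchymal cells from normal renal glomeruli, 1000 cells/well, rested 5 hr at 37 °C, then treated 40 hr at 37 °C in complete medium. Cellular ATP read by CellTiter-Glo luminescence; AC50 from Hill-equation fits.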
# [4] = Cellular Toxicity (caspase-3) HepG2 (AID 654); details: HepG2 caspase-3 activation, luminescence, 0% = DMSO only, 100% = tamoxifen; series mostly up to 92.2 µM;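 also: cells exposed to compound for 16 hours before reading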
# In short: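 Cells plated 5 hr at 37 °C, compound added, incubated 16 hr at 37 °C. Caspase-Glo 3/7 reagent followed, 20 min at room temperature, then luminescence read. Activation scored as signal increase; AC50 from Hill fit.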
# [5] = Cellular Toxicity (caspase-3) SHSY5Y (AID 657); details: SH-SY5Y caspase-3 activation, DMSO zero, 10 µM staurosporine = 100%; series mostly up to 91.7 µM
# In short: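 SH-SY5Y human neuroblastoma cells (1500/well) were treated with compounds for 16 h at 37 °C, then Caspase-Glo 3/7 luminescence was read after 1 h at room temperature. Data normalized to DMSO and 10 uM staurosporine; AC50 from Hill fits.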
# [6] = Cellular Toxicity (caspase-3) MRC-5 (AID 659); details: MRC-5 cells, luminescence, normalized: DMSO 0%, 10 µM staurosporine 100%; series mostly up to 91.7 µM
# In short: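 MRC-5 human normal lung fibroblasts, 1500 cells/well, treated 16 h at 37 °C in complete medium. Caspase 3/7 measured by Caspase-Glo luminescence after 1 h at room temperature. Normalized to DMSO and 10 uM staurosporine; AC50 from Hill fit.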
# [7] = Cellular Toxicity (caspase-3) Mesangial (AID 660); details: mesangial cells, normalized: DMSO 0%, 100 µM tamoxifen 100%; series mostly up to 91.7 µM;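 also: combined caspase 3 and 7 activity read by Caspase-Glo luminescence; cells exposed to compound for 16 h before the caspase read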
# In short: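 Mesangial cells, 1000/well, 5 h settle at 37 °C; compound 16 h, 37 °C; Caspase-Glo 3/7 reagent 20 min RT; luminescence. Norm.: DMSO = 0%, tamoxifen 100 uM = 100%. AC50, Hill fit.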
# [8] = Cell Viability - LYMP2-001 (AID 921); details: LYMP2-001 lymphoblastoid cell viability; series mostly up to 92.2 µM; also: nearly all actives have a fitted effect of over 70% in size
# In short: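 Human lymphoblastoid cells (Coriell), 2500 per well, were preincubated 5 hr at 37 C, then exposed to compounds in complete medium for 24 hr at 37 C. Cellular ATP was read by CellTiter-Glo luminescence; AC50 from Hill fits of concentration-response data.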
# [9] = MultiTox-Fluor Cytotoxicity Assay - LYMP1-001 - Dead Cells (AID 946); details: LYMP1-001 lymphoblastoid cells, dead-cell protease fluorescence; series mostly up to 92.2 µM; also: potency is read from the fitted curve at half-maximal effect
# In short: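 AC50 from Hill fit of concentration-response; data normalized to DMSO (basal) and 15 uM tetraoctylammonium bromide (100%). LYMP1-001 lymphoblastoid cells, 2500/well, 16 hr compound at 37 C; dead-cell protease fluorescence, Ex/Em 485/520.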
# [10] = Cell Viability - LYMP2-011 (AID 969); details: LYMP2-011 lymphoblastoid cells viability; series mostly up to 92.2 µM; also: nearly all actives have a fitted effect of over 60% in size; also: potency is read from the fitted curve at half-maximal effect
# In short: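 2500 cells/well, 5 hr 37 C; compound added, 24 hr 37 C; CellTiter-Glo 30 min RT; luminescence. qHTS concentration-response, Hill-equation AC50. Tetraoctylammonium bromide positive control.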
# [11] = Cell Viability - LYMP2-021 (AID 974); details: LYMP2-021 lymphoblastoid cells viability; series mostly up to 92.2 µM;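 also: compound exposure lasts 24 hours at 37 °C; nearly all actives have a fitted effect of over 55% in size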; also: potency is read from the fitted curve at half-maximal effect
# In short: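 Plate 2500 lymphoblastoid cells per well and incubate 5 hr at 37 C. Add compounds over a concentration range and incubate 24 hr at 37 C. Add CellTiter-Glo, wait 30 min at room temperature, read luminescence.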
# [12] = Cell Viability - LYMP2-006 (AID 978); details: LYMP2-006 lymphoblastoid cell viability, qHTS; series mostly up to 92.2 µM; also: nearly all actives have a fitted effect of over 60% in size; also: potency is read from the fitted curve at half-maximal effect
# In short: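 Human lymphoblastoid cells, 2500 per well, were preincubated 5 hr at 37 C, then exposed to compounds for 24 hr at 37 C in complete medium. Viability was read as intracellular ATP by CellTiter-Glo luminescence; AC50 from Hill-equation fits of qHTS concentration-response data.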
# [13] = target: Estrogen receptor (Homo sapiens) (UniProt P03372); experiment: qHTS assay for small molecule antagonists of estrogen receptor alpha signaling (AID 588513; active = well fitted curve in the direction sought with a large enough effect in the signal ratio, with a control signal flat, not every such curve was filed as active; the % refers to the signal ratio); details: ER-alpha-UAS-bla HEK293, beta-lactamase ratio, antagonist mode; series mostly up to 76.9 µM
# Chain of Estrogen receptor (Homo sapiens) (P03372 whole entry, looked up): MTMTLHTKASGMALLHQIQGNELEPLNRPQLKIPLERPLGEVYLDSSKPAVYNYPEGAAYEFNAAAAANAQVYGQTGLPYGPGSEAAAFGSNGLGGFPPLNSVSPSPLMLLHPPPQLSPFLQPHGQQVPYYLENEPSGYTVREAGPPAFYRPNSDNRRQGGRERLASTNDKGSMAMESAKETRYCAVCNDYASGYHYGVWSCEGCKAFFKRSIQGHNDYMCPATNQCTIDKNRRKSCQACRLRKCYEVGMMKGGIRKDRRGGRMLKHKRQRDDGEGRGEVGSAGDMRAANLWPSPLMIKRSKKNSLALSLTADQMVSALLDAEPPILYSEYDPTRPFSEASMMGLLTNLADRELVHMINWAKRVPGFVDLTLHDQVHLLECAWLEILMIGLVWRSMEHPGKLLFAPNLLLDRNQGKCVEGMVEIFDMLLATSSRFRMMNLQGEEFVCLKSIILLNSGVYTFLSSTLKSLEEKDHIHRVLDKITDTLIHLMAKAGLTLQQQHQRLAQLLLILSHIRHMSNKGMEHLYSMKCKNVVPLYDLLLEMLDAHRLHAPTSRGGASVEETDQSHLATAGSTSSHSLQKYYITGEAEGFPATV
# In short: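 ER-alpha-UAS-bla GripTite HEK 293 cells in medium with 2% charcoal/dextran-treated FBS were preincubated 4 h at 37 C, dosed with compound (1:2 titration), stimulated with 0.5nM 17-beta-estradiol for 18 h, then read by CCF4 beta-lactamase fluorescence.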
# [14] = target: Peroxisome proliferator-activated receptor delta (Homo sapiens) (UniProt Q03181); experiment: qHTS assay for small molecule agonists of peroxisome proliferator-activated receptor delta signaling (AID 588534; calls by dose curve); details: HEK293T PPARdelta-UAS-bla, beta-lactamase ratio, 18 h; series mostly up to 76.7 µM
# Chain of Peroxisome proliferator-activated receptor delta (Homo sapiens) (Q03181 whole entry, looked up): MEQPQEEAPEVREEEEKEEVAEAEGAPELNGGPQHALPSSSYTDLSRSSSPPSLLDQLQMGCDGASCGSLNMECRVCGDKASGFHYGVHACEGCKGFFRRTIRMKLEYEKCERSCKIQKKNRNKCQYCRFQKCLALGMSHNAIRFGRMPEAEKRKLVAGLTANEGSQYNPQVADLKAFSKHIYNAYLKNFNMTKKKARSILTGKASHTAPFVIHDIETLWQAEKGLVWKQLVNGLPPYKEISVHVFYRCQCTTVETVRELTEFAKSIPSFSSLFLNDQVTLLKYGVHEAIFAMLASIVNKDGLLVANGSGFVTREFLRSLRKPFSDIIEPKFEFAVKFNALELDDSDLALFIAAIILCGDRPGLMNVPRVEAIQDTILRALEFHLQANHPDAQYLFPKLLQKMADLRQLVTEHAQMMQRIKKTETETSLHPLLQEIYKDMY
# In short: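 Fluorescence from CCF4 substrate cleavage by beta-lactamase reporter, read 2 hrs at RT, measured agonist activity. Compounds were tested with 18 hrs exposure at 37 C. Concentration-response data fitted to Hill equation.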
# [15] = qHTS assay for small molecule antagonists of peroxisome proliferator-activated receptor delta signaling (AID 588535); details: HEK293T PPARd-UAS-bla, beta-lactamase FRET ratio, 18 h; 460 nm channel;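 also: cells co-treated with a PPAR-delta agonist as stimulator during compound exposure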
# In short: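 Antagonist-mode beta-lactamase reporter (GeneBLAzer PPAR-delta-UAS-bla) in HEK293T cells, 2% charcoal/dextran FBS, 4000 cells/well. Compound titrations, 18 h at 37 C; CCF4 ratio read, IC50 and efficacy from Hill fits.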
# [16] = target: Peroxisome proliferator-activated receptor gamma (Homo sapiens) (UniProt P37231); experiment: qHTS assay for small molecule antagonists of peroxisome proliferator-activated receptor gamma signaling (AID 588537; active = well fitted inhibition curve with a large enough effect in the signal ratio, with a control signal flat, not every such curve was filed as active; the % refers to the signal ratio;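 also: reporter cells co-stimulated with 50 nM rosiglitazone agonist during compound treatment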); details: HEK293 PPARg-UAS-bla, beta-lactamase ratio, antagonist mode; series mostly up to 76.8 µM
# Chain of Peroxisome proliferator-activated receptor gamma (Homo sapiens) (P37231 whole entry, looked up): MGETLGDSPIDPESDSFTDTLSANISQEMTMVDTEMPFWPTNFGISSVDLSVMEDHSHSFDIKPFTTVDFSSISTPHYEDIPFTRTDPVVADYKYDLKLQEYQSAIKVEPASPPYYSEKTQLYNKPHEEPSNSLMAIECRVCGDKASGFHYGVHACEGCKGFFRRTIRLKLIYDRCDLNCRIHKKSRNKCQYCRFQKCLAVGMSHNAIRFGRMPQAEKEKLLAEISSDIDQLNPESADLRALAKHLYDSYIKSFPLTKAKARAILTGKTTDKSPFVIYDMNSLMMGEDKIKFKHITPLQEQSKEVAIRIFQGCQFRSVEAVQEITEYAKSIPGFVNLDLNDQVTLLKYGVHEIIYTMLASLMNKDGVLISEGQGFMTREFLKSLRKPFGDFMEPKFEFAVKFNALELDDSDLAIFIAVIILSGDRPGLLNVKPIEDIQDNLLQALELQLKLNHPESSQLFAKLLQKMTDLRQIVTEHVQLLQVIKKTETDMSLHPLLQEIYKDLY
# In short: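 PPARγ-UAS-bla HEK293 cells (3000/well) in 1% charcoal/dextran-stripped FBS are treated with compound, then stimulated with 50 nM rosiglitazone for 16 h at 37 °C. Read-out is CCF4 β-lactamase fluorescence after 2 h at RT. IC50 comes from Hill fits normalised to rosiglitazone and DMSO.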
# [17] = qHTS assay for small molecule disruptors of the mitochondrial membrane potential - 1 hr assay (AID 651754; calls by dose curve; also: nearly all actives have a fitted effect of over 35% in size; also: potency is read from the fitted curve at half-maximal effect); details: series mostly up to 92.2 µM
# In short: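 HepG2, 2,000 cells/well, overnight attachment; cpd or DMSO 1 hr, 37C/5% CO2; Mito-MPS dye 30 min, 37C; fluorescence monomer (490/535) and aggregate (540/590).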
# [18] = target: Nuclear receptor ROR-gamma (Homo sapiens) (UniProt P51449); experiment: qHTS assay for small molecule antagonists of the retinoid-related orphan receptor gamma (ROR-gamma) signaling pathway (AID 651802); details: ROR-gamma antagonist cell reporter assay; series mostly up to 92.2 µM; also: nearly all actives have a fitted effect of over 60% in size; also: potency is read from the fitted curve at half-maximal effect
# Chain of Nuclear receptor ROR-gamma (Homo sapiens) (P51449 whole entry, looked up): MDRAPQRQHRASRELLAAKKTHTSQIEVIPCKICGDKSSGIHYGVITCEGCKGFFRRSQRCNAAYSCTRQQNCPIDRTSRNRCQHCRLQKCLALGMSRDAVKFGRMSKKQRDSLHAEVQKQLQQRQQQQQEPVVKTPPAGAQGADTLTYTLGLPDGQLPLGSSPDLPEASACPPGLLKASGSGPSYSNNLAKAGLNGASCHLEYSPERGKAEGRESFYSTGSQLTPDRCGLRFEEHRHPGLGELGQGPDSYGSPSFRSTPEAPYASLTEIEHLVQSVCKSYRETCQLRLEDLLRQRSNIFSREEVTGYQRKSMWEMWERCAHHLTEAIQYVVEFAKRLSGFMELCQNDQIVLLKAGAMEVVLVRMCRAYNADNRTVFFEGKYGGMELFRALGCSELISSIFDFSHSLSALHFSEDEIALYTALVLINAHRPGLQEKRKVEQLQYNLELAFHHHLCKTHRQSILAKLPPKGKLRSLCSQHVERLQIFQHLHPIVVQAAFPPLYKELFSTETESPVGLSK
# In short: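 CHO, TET-inducible ROR + RORE-LUC reporter, 1536-well qHTS. Compound pinned, doxycycline added, 16hr 37C/5% CO2. ONE-Glo, 30 min RT, luminescence; signal drop scored as antagonism.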
# [19] = qHTS assay for small molecule antagonists of the retinoid-related orphan receptor gamma (ROR-gamma) signaling pathway - cell viability counter screen (AID 720652; active = well fitted curve in the direction sought with a large enough effect in the repeat runs; an effect the other way counts as inactive or inconclusive;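 also: compound exposure lasted 16 hr before ATP read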; also: potency is read from the fitted curve at half-maximal effect); details: RORgamma reporter cell line viability counter screen; series mostly up to 92.2 µM
# In short: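 Luminescence from CellTiter-Glo after 30 min at room temperature reported cellular ATP as the cytotoxicity measure. Cells were the CHO reporter line with doxycycline-induced ROR-gamma expression, exposed to compound for 16 hr at 37 C.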
# [20] = qHTS assay for cell viability of HEK293 cells (AID 743288); details: ATP luminescence (CellTiter-Glo), 18 h; max response: stronger effect = lower value; also: nearly all actives have a fitted effect of over 50% in size
# In short: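 Parental HEK293 cells were seeded at 2,000 cells/well, rested at least 5 h at 37 C, then exposed to compounds in DMSO for 18 h at 37 C. Viability was read as ATP-dependent luciferase luminescence after 30 min at room temperature.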
Compound,Potency [1],"activity change, negative = cytotoxicity [2]",outcome [3],outcome [4],outcome [5],outcome [6],outcome [7],Potency [8],Potency [9],Potency [10],Potency [11],Potency [12],Potency [13],outcome [14],max response [15],Potency [16],Potency [17],Potency [18],Potency [19],max response [20]
COC(=O)NC(=S)Nc1ccccc1NC(=S)NC(=O)OC,> 92 µM (inactive),-30% (inactive),inactive,inactive,inactive,inactive,inactive,inactive,inactive,inactive,inactive,inactive,inactive,inactive,-30.4% and 40.5%,inactive,inactive,inactive,inactive,1.27% (inactive) and -9.9% (inactive)
COP(=S)(OC)Oc1ccc([N+](=O)[O-])cc1,> 92 µM (inactive),-18.8% (inactive),inactive,inactive,inactive,inactive,inactive,inactive,inactive,inactive,inactive,inactive,inactive,inactive,-15.9%,inactive,inactive,inactive,inactive,-1.38% (inactive) and -0.0798% (inactive)
ClC1=C(Cl)C2(Cl)C3C4CC(C5OC45)C3C1(Cl)C2(Cl)Cl (stereo not given),> 92 µM (inactive),-20.8% (inactive),,inactive,inactive,inactive,inactive,,,39.8 µM (active),39.8 µM (active),31.6 µM (active),inactive,,,,,13.3 µM (active),,
c1ccc(N=Nc2ccccc2)cc1,> 92 µM (inactive),-2.38% (inactive),inactive,inactive,inactive,inactive,inactive,inactive,inactive,,,inactive,,,,inactive,inactive,inactive,inactive,
CNC(=O)N(C)c1nnc(C(C)(C)C)s1,,,,,,,,,,,,,inactive,inactive,22%,inactive,,,,-3.03% (inactive)
CCCCCCCCCc1ccc(O)cc1,,,inactive,,,,,inactive,39.8 µM (active),inactive,inactive,,,inactive,-9.37% and -27.9%,,10.6 µM (active),,66.8 µM (active),-7.88% (inactive)
